# PNC assembly inh = High Content Assay for Compounds that inhibit the Assembly of the Perinucleolar Compartment; AID 2417, 2010; activity change (PNC), negative = inhibition, % at 10 µM; 3.1% of 140,000 active; PC3M PTB-GFP, PNC prevalence imaging, 16 h; stronger effect = lower value;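 active = readout at or below -70, meaning at least 70% loss of cells showing the perinucleolar compartment, a nuclear body marking cancer cells; inconclusive = readout between -30 and a set limit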;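 also: plate controls were DMSO wells for no effect and camptothecin positive control wells for full effect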
#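 Read-out is percentage of cells bearing a perinucleolar compartment, from automated 20x imaging of fixed, Hoechst-stained PC3M PTB-GFP cells. Cells were seeded 4 h, then exposed 16 h to compound (23 nl of library stock) in duplicate plates.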
# IMPase Li cell = qHTS Assay for Identifying the Cell-Membrane Permeable IMPase Inhibitors: Potentiation with Lithium; Potency, µM (top dose mostly 59.4 µM), inactives show top-dose activity, negative = IMPase inhibition, usual class: inhibitors; CHO-M1 cells, IP1 TR-FRET (IP-One), carbachol + lithium; 0.35% of 210,000 active; active = well fitted curve in the direction sought with a large enough effect; inconclusive = small, poorly fitted or top-dose-only effect, or another doubt; inactive = no such curve, though single readings can be large; an effect the other way counts as inactive or inconclusive;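 also: IP1 builds up when IMPase is blocked and the TR-FRET signal falls; potency is read from the fitted curve at half-maximal effect; plate controls were basal vehicle for no effect and high inhibitor control for full effect; nearly all actives have a fitted effect of over 50% in size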
#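 IP1 accumulation measured by competitive TR-FRET in lysed CHO-M1 cells after 30 min compound exposure at 37C, with a small lithium addition to potentiate weak responses. Hill-equation AC50 from ratio and donor-channel data.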
# HPGD block = qHTS Assay for Inhibitors of HPGD (15-Hydroxyprostaglandin Dehydrogenase); purified HPGD, NADH fluorescence kinetic, PGE2 substrate; Potency, µM, without a hit: at the top dose activity change, negative = inhibition, hits mostly inhibitors; 4.3% of 150,000 active; also: potency is read from the fitted curve at half-maximal effect
#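 NADH formation kinetics: reaction with 30 uM PGE2 and 1 mM NAD+ (final), 20 nM enzyme, Tris-HCl pH 8 with Tween 20, after 15 min compound preincubation at room temperature. Fluorescence change, last versus first of five reads.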
# ALDH1A1 inh = qHTS Assay for Inhibitors of Aldehyde Dehydrogenase 1 (ALDH1A1) | Potency, µM (titrated, usually from 75.3 µM), inactives show top-dose activity, negative = inhibition, most hits filed as inhibitors | 7.3% of 220,000 active | Purified ALDH1A1, NADH fluorescence, propionaldehyde substrate;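 also: potency is read from the fitted curve at half-maximal effect; plate controls were no enzyme wells and a reference inhibitor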
# IMPase inh = qHTS Assay for Identifying the Cell-Membrane Permeable IMPase Inhibitors; inhibition (IP1 accumulation), % at 46.1 µM; 120,000 tested, under 10 active; AID 901, 2007; CHO-M1 cells, IP1 accumulation, HTRF TR-FRET ratio; Inositol monophosphatase 1 (Rattus norvegicus), P97697; active = well fitted curve in the direction sought with a large enough effect in the signal ratio, not every such curve was filed as active; inconclusive = small, poorly fitted or top-dose-only effect, or a change in a side signal; inactive = no such curve, though single readings can be large or run the other way; the % refers to the signal ratio;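 also: cells stimulated with carbachol in lithium chloride buffer; plate controls were DMSO basal wells for no effect and reference inhibitor wells for full effect; higher means more IMPase inhibition seen as more IP1 and lower FRET ratio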
#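 In this qHTS, compounds (final up to 46 uM) act on CHO-M1 cells that are then activated through the M1 receptor with carbachol, in pH 7.4 buffer containing 50 mM LiCl, for 30 min. IP1 accumulation is quantified by the IP-One immunoassay.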
# 12-hLO inh = qHTS Assay for Inhibitors of 12-hLO (12-human lipoxygenase); Polyunsaturated fatty acid lipoxygenase ALOX12 (Homo sapiens), P18054; purified 12-hLO, xylenol orange hydroperoxide absorbance; Potency, µM (titrated, usually from 57.1 µM), for the others: top-dose activity change, negative = inhibition, hits mostly inhibitors; 0.12% of 150,000 active; active = well fitted curve in the direction sought with a large enough effect; inconclusive = small, poorly fitted or top-dose-only effect, or another doubt; inactive = no such curve, though single readings can be large; an effect the other way counts as inactive or inconclusive; also: potency is read from the fitted curve at half-maximal effect; nearly all actives have a fitted effect of over 55% in size
#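 150 nM 12hLO, 25 mM Hepes pH 7.0 + 0.01% Triton X-100; cpd preinc 15 min RT; 40 uM arachidonic acid, 30 min RT; Fe-XO 30 min; A573/A405 ratio as read-out.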
# An asterisk follows results filed as active; ? = inconclusive; · = not tested or not shown; [ ] = remark or other dose. Compounds with a hit are over-represented: about 11% of the library has one in this group of screens. Unless noted, calls follow the shape of the dose curve; as a rule, active = well fitted inhibition curve with a large enough effect (not every such curve was filed as active); inconclusive = small, poorly fitted or top-dose-only effect, or another doubt; inactive = no such curve, though single readings can be large or run the other way. Unless noted, % is scaled to controls: 0 for no effect and ±100 for the full control effect.
SMILES,PNC assembly inh,IMPase Li cell,HPGD block,ALDH1A1 inh,IMPase inh,12-hLO inh
Cc1cccc(C)c1NC(=S)N/N=C1\CC2CC=CC12 (stereo not drawn),·,0%,·,11µM*,·,·
COC(=O)/C=c1/s/c(=C(/C#N)C(=O)N2CCCCC2)n(-c2ccccc2)c1=O,?,-1%,-13%,-11%,-13,0%
CC1=CC2C(C(C)C)CCC(C)(O)C2CC1 (stereo not drawn),·,-3%,-11%,6%,·,-1%
CN1C(=O)C(O)(CC(=O)/C=C/c2ccco2)c2ccccc21 (stereo not drawn),·,5%,·,-7%,·,·
CCCCN(CCCNC(=O)CN1C(=O)COc2ccccc21)c1ccccc1,?,44%[38.3 µM],-16%,13µM*,11,-9%
CCOC(=O)c1c(NC(=O)CSc2nnc(-c3cccnc3)n2Cc2ccco2)sc(C)c1C,3,19%[38.3 µM],-21%,25µM*,11,-12%
CCN(CC)CCNC(=O)c1ccc(N2CCCCC2)c(NS(=O)(=O)c2ccc(C)cc2)c1,-20,11%,-8%,20µM*,4,-3%
COC(=O)[C@@H]1C[C@H]2CC[C@H](O)C[C@H]2N1Cc1ccc(N2CCOCC2)cc1,·,-17%,-7%,-9%,·,1%
CC(=O)Oc1cccc(N2C(=O)C3C4C=CC(C4=C(C)C)C3C2=O)c1 (stereo not drawn),-18,11%[38.3 µM],-11%,7.1µM*,-1,-8%
CCOCC(=O)O,·,-1%,-3%,9%,·,0%
COc1ccc(N(CC(=O)N2CCc3ccccc3C2)S(=O)(=O)c2ccc(C)cc2)cc1Cl,·,·,·,·,-1,·
COc1cccc(Cn2c(=O)c(C)nc3cnc(OC)nc32)c1,·,4%,·,-3%,·,·
CCOC(=O)/C(C(=O)Nc1ccccc1Cl)=C1/NC(C)(C)Cc2ccccc21,20,16%,-26%,14µM*,-6,-5%
CCCN1C(=O)C2(C(C(=O)c3ccc(C)o3)=C(O)C(=O)N2CCCN2CCOCC2)c2ccccc21 (stereo not drawn),?,10µM*,-4%,10µM*,-27,-3%
Cc1oc(C)c2c(=O)ccc3c(c12)OC(N)=C(C#N)C3c1ccccc1Cl (stereo not drawn),-22,12%[38.3 µM],-10%,25µM*,5,-24%
Nc1nonc1C(=O)NCCN=Cc1cc(Cc2ccccc2)cc(Br)c1O,-2,1%[38.3 µM],16µM*,-11%,-1,?
O[C@H]([C@H](O)[C@@H](O)c1nc2ccccc2[nH]1)[C@@H](O)c1nc2ccccc2[nH]1,·,-11%,0%,6%[13.5 µM],·,?
Cn1c(=O)c2c(ncn2CC(=O)Nc2cccc(S(=O)(=O)Nc3ccccc3F)c2)n(C)c1=O,·,3%,·,7.9µM*,·,·
Cc1noc(C)c1C(=O)N1CCC[C@@]2(CCN(C(c3ccccc3)c3ccccc3)C2)C1,·,-3%,-6%,4%,·,-7%
Cc1cccc(N=N/C(=C\O)C(=O)c2cccs2)c1,·,23%,·,8.9µM*,·,·
CCc1ccc2c(c1)C(NC(C)=O)C(=O)N2CC (stereo not drawn),43,43%[38.3 µM],-12%,22µM*,13,13%
COCCNC(=O)c1cc2sccc2n1C,·,-3%,·,7%,·,·
O=C(/C=N/O)Nc1cccnc1,-100*,4%,-13%,2%,-7,1%
Cc1cccc(OCCn2c(-c3ccc(Cl)cc3)nc3ccccc3c2=O)c1,·,·,·,·,0,·
Cn1cc(CN2CCC(CO)CC2)c(-c2ccc(Oc3ccccc3)cc2)n1,·,20%,·,-4%,·,·

# Source: PubChem BioAssay
